Test results from the supplement of paper PMC9942566.
± gives the standard deviation of the averaged measurements.

Tested on: Serratia marcescens K904 PosmB-luxCDABE reporter (pMQ747)
Assay: PosmB-lux reporter fold induction (RLU/OD600 relative to no-compound control), highest over Biolog concentrations; higher = stronger Rcs reporter activation
Settings: Biolog plate: PM13; well positions: A9-12; wild type K904; 4 h
Procedure: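 Serratia marcescens K904 (wild type) or its isogenic ΔrcsB mutant, carrying the Rcs-dependent PosmB-luxCDABE reporter plasmid pMQ747, was grown in LB at OD600 0.1 in Biolog Phenotype MicroArray plates PM11-20 for 4 h at 30-32°C. Each compound is present at 3-4 proprietary concentrations (not stated); per the Fig. S1 legend the value given is the highest fold over those wells. Three independent trials.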

Structure (SMILES) | PosmB-lux reporter fold induction
[Cl][Ni][Cl] [Nickel chloride] | 1.33 ± 0.21

Same assay, conditions: Biolog plate: PM20; well positions: F1-4; wild type K904; 4 h

Structure (SMILES) | PosmB-lux reporter fold induction
O=c1cc(O)c2ccccc2o1 [4-hydroxyl-coumarin] | 2.25 ± 0.64
